We go through 32 molecules from PubChem BioAssay (NCATS).

Test [1] deals with Glucagon-like peptide 1 receptor (Homo sapiens) (UniProt P43220). Description: qHTS of GLP-1 Receptor Agonists: LOPAC Validation (AID 624148).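 Also: luminescence from a luciferase reporter switched on by cAMP.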 Also: potency is read from the fitted curve at half-maximal effect.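 As to activation: 0% is about no effect; higher luminescence signal means agonism.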 In short, it runs like this: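 Agonism scored as increased luciferase luminescence driven by cAMP in HEK293 clones carrying GLP-1R. Cells settled 12 hours, received compound for 4-6 hr at 37 deg C, 5% CO2, and were read after 12 min detection reagent at RT.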

A short description of test [2]: qHTS of Nrf2 Activators: LOPAC Validation (AID 624149). Also: 0% is about no effect. In short, it runs like this: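 ARE reporter activation measured in AREc32 firefly luciferase cells after 24 hr compound exposure; Steady-Glo luminescence.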
(In general: qHTS replaces the single test concentration by a dilution series.)

The nature of test [3]: HTS Assay for Allosteric Antagonists of the Human D2 Dopamine Receptor: Hit Validation in HTRF (AID 624455).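 Also: stable D1 dopamine receptor cell line scored for blocking the D1 response; % is scaled to controls: 0 for no effect and ±100 for the full control effect.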 In short, it runs like this: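 Signal from an HTRF read-out in D1-expressing stable cells gave hit activity as inhibition of the D1 response.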
(TR-FRET usually uses a lanthanide donor and a delayed reading to cut background.)

A short description of test [4]: qHTS assay for small molecule agonists of the antioxidant response element (ARE) signaling pathway (AID 651741; active = well fitted activation curve with a large enough effect in the signal ratio; the % refers to the signal ratio; also: potency is read from the fitted curve at half-maximal effect; as to activation: % of control where 0% means no effect). In short, it runs like this:
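Seeding 2,000 ARE-bla HepG2 cells per well preceded a 5 h incubation at 37 C/5% CO2 and a 16 h compound exposure at 37 C. Beta-lactamase reporter activity was then quantified by fluorescence after 2 h with LiveBLAzer B/G FRET substrate.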

Test [5] is described as follows: qHTS assay for small molecule activators of the p53 signaling pathway (AID 651743; active = well fitted activation curve with a large enough effect in the signal ratio, not every such curve was filed as active; the % refers to the signal ratio; also: potency is read from the fitted curve at half-maximal effect; as to activation: series mostly up to about 92 µM; % of control where 0% means no effect). The conditions noted are these: HCT-116 p53RE-bla, beta-lactamase FRET ratio, 16 h; activation: active compounds read high. In a few lines: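 Screen for p53 pathway agonists uses stably transfected p53RE-bla HCT-116 cells, 4,000 per well, treated 16 h at 37 C with compounds in DMSO.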
A short description of test [6]: qHTS assay for small molecule activators of the nuclear factor-kappa B (NF-kB) signaling pathway (AID 651749; active = well fitted activation curve with a large enough effect in the signal ratio; the % refers to the signal ratio; also: series mostly up to about 77 µM; % of control where 0% means no effect). The conditions noted are these: NF-kB-bla ME-180 cells, beta-lactamase FRET ratio, 16 h; active compounds read high. In short, it runs like this: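 Stably transfected ME-180 line; NF-kB response element upstream of beta-lactamase. Treatment: compound or DMSO, 16 hr. Detection: fluorescent FRET substrate.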

Test [7] concerns the target Tumor necrosis factor (Homo sapiens) (UniProt P01375). Description: qHTS assay to identify small molecules that stimulate Tumor Necrosis Factor-alpha (TNF-alpha) secretion (AID 651757; active = well fitted curve in the direction sought with a large enough effect in the signal ratio; the % refers to the signal ratio; also: 0% is about no effect). In short, it runs like this:
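Secreted TNF-alpha from compound-treated THP-1 cells (17 hrs, 37 C) was quantified with a homogeneous time-resolved fluorescence antibody assay.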

The target in test [8] is Peroxisome proliferator-activated receptor alpha (Homo sapiens) (UniProt Q07869). The experiment in a line: qHTS assay for small molecule agonists of the peroxisome proliferator-activated receptor alpha (PPARalpha) signaling pathway (AID 651778). Also: % of control where 0% means no effect. The conditions noted are these: PathHunter PPARalpha complementation, chemiluminescence, 6 h; max response: active compounds read high. In a few lines:
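Chemiluminescence from complemented enzyme reported PPARalpha activation in cells after 6 hr of compound treatment at 37 C. The detection reagent was incubated for 60 min at room temperature, and compounds were scored as agonists.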

Test [9] can be described thus: qHTS assay for environmental chemicals that activate the Aryl hydrocarbon Receptor (AhR) signaling pathway (AID 651777). Also: nearly all actives have a fitted effect of over 15% in size. Also: potency is read from the fitted curve at half-maximal effect. As to activation: % of control where 0% means no effect. The conditions noted are these: 1A2-DRE human hepatoma cells, luciferase, 24 h; activation: active compounds read high. In short, it runs like this:
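Human hepatoma 1A2-DRE cells, stably carrying a dioxin response element and CYP1A2 promoter driving luciferase, were exposed to compounds for 24 hr at 37 C and 5% CO2. Luciferase signal was then read after 30 min One-Glo at room temperature.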

Test [10] in a line: qHTS assay for small molecule disruptors of the mitochondrial membrane potential - 1 hr assay (AID 651754; calls by dose curve; also: potency is read from the fitted curve at half-maximal effect; nearly all actives have a fitted effect of over 35% in size). In a few lines: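 Steps: seed HepG2 cells and let attach overnight; pin-transfer compound or vehicle; incubate 1 hr at 37C; add Mito-MPS dye for 30 min; read two-channel fluorescence for monomer and aggregate forms.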
The nature of test [11]: qHTS assay for small molecule disruptors of the mitochondrial membrane potential - 5 hr assay (AID 651755; calls by dose curve; also: potency is read from the fitted curve at half-maximal effect; nearly all actives have a fitted effect of over 40% in size). In short, it runs like this:
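HepG2, 2,000 cells/well, overnight attach; cpd or DMSO 5 hr, 37C/5% CO2; Mito-MPS 30 min 37C; fluor 490/535 + 540/590 nm.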

Test [12] in a line: qHTS assay to identify small molecules that stimulate interleukin-8 (IL-8) secretion (AID 651758; active = well fitted activation curve with a large enough effect in the signal ratio; the % refers to the signal ratio; also: 0% is about no effect). In short, it runs like this:
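Secreted IL-8 measured by TR-FRET sandwich (cryptate and XL665 antibodies) from THP-1 cells exposed to compound overnight (16 hrs, 37 C).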

Several values for one entry are separate records, joined by “and”; a condition that tells them apart may be missing. Identical values can stand only once. Values without a mark were called inactive. Results filed as inconclusive are left out. Activity calls are given as the source filed them. Unless noted, calls follow the shape of the dose curve; as a rule, active = well fitted curve in the direction sought with a large enough effect; inconclusive = small, poorly fitted or top-dose-only effect, or another doubt; inactive = no such curve, though single readings can be large; an effect the other way counts as inactive or inconclusive.

Sequence of Peroxisome proliferator-activated receptor alpha (Homo sapiens) (Q07869 whole entry, looked up): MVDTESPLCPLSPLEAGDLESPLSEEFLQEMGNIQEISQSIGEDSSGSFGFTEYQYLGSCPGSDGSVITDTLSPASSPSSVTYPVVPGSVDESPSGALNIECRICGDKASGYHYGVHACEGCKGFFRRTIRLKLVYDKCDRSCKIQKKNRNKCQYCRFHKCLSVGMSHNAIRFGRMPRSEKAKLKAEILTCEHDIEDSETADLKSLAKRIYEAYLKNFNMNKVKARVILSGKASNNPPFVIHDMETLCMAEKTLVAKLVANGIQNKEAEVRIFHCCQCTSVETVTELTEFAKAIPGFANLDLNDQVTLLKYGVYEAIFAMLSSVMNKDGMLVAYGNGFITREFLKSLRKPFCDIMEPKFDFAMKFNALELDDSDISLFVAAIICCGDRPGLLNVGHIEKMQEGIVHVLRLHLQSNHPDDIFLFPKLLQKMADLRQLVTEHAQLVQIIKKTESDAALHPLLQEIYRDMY
Sequence of Tumor necrosis factor (Homo sapiens) (P01375 whole entry, looked up): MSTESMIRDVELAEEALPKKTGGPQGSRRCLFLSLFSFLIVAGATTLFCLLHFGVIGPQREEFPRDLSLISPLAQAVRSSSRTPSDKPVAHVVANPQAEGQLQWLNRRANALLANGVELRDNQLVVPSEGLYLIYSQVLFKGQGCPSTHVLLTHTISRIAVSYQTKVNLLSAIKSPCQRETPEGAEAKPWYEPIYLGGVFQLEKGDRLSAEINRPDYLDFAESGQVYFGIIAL
Sequence of Glucagon-like peptide 1 receptor (Homo sapiens) (P43220 whole entry, looked up): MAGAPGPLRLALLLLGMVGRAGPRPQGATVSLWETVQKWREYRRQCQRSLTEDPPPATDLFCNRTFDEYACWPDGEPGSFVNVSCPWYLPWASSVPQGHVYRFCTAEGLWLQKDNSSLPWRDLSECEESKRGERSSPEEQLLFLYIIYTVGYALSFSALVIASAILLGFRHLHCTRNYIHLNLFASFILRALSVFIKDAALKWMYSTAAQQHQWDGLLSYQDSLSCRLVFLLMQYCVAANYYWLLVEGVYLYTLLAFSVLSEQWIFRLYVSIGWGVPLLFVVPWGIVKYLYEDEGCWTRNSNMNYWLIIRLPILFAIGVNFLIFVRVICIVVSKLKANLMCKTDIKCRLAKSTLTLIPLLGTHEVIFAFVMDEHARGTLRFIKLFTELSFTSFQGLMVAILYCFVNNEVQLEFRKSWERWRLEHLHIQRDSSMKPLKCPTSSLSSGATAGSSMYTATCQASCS

With `Clc1ccc2nsnc2c1NC1=NCCN1`, the Potency result in test [1] and in test [3] was “inactive” throughout. The molecule was called inactive in [2].
Consider `CCOC(=O)c1ncn2c1CN(C)C(=O)c1cc(F)ccc1-2`, for which the Potency entry in test [1] and in test [3] was “inactive” throughout. Moreover, the outcome in test [2] was inactive.
In the case of `CC[N+](CC)(CC)CCOc1cccc(OCC[N+](CC)(CC)CC)c1OCC[N+](CC)(CC)CC`, the Potency entry in test [1] and in test [3] was “inactive” throughout. Moreover, the molecule was called inactive in [2].
Take `COc1cc2nc(N(C)CCCNC(=O)C3CCCO3)nc(N)c2cc1OC` (stereo not drawn): the Potency entry in test [1] and in test [3] was “inactive” throughout. Also, the molecule was classed as inactive in test [2].
Regarding `Fc1ccc([C@@H]2CCNC[C@H]2COc2ccc3c(c2)OCO3)cc1`, the Potency entry in [1] and in test [3] was “inactive” throughout. The call in [2] was inactive.
Take `NC12CC3CC(CC(C3)C1)C2`: the Potency result in [1] and in test [3] was “inactive” in each case. The call in test [2] was inactive.
As to `COc1ccc(C2CNC(=O)C2)cc1OC1CCCC1` (stereo not drawn), in test [1], the Potency was 0.0461 µM (active). Further, the molecule was called inactive in [2]. In [3], the Potency result is “inactive”.
Take `COc1ccccc1N1CCN(CC(O)COc2cccc3ccccc23)CC1` (stereo not drawn): the Potency entry in [1] and in test [3] was “inactive” each time. Also, the call in test [2] was inactive.
On to `COc1ccccc1OCCNCC(O)COc1cccc2[nH]c3ccccc3c12` (stereo not drawn), for which the Potency entry in test [1] and in test [3] was “inactive” each time. The outcome in [2] was inactive.
Regarding `CCN1CCCC1CNC(=O)c1cc(S(=O)(=O)CC)c(N)cc1OC` (stereo not drawn), the Potency result in test [1] and in test [3] was “inactive” in each case. Also, the molecule was classed as inactive in test [2].
As for `NC(CO)C(=O)NNCc1ccc(O)c(O)c1O` (stereo not drawn), the Potency entry in test [1] and in test [3] was “inactive” throughout. Besides, in test [2], the result was inactive.
For the molecule `O=C(c1ccc(F)cc1)C1CCN(CCn2c(=O)[nH]c3ccccc3c2=O)CC1`, the Potency result in test [1] and in test [3] was “inactive” throughout. Also, the molecule was called inactive in test [2].
Regarding `CC1COc2c(N3CCN(C)CC3)c(F)cc3c(=O)c(C(=O)O)cn1c23` (stereo not drawn), the Potency entry in [1] and in [3] was “inactive” each time. For the same molecule, the call in test [2] was inactive.
In the case of `C[C@H]1c2cccc(O)c2C(O)=C2C(=O)[C@]3(O)C(O)=C(C(N)=O)C(=O)[C@@H](N(C)C)[C@@H]3[C@@H](O)[C@@H]21`, the Potency result in test [1] and in [3] was “inactive” throughout. Besides, the outcome in [2] was inactive.
As to `CC12CC3CC(C)(C1)CC(N)(C3)C2`, the Potency entry in [1] and in test [3] was “inactive” throughout. Also, the call in test [2] was inactive.
As for `NCCCCCC(=O)O`, the Potency entry in test [1] and in [3] was “inactive” each time. Moreover, the call in test [2] was inactive.
For the molecule `Cc1cnc(C(=O)NCCc2ccc(S(=O)(=O)NC(=O)NC3CCCCC3)cc2)cn1`, the Potency result in test [1] and in test [3] was “inactive” throughout. For the same molecule, in [2], the call was inactive.
Consider `CN1CCN2c3ccccc3Cc3ccccc3C2C1` (stereo not drawn), for which the Potency entry in test [1] and in test [3] was “inactive” each time. Further, the result in test [2] was inactive.
With `CN1CCN(C2=Nc3cc(Cl)ccc3Nc3ccccc32)CC1`, the Potency result in test [1] is “inactive”.
Take `COc1nc(C)nc(Cl)c1NC1=NCCN1`: the Potency entry in test [1] and in test [3] was “inactive” in each case. The result in test [2] was inactive.
Take `CCOC(=O)Nc1ccc(NCc2ccc(F)cc2)nc1N`: the Potency result in test [1] and in [3] was “inactive” each time. Also, the molecule was called inactive in test [2].
Turning to `Nc1ccn([C@H]2CC[C@@H](CO)O2)c(=O)n1`, the Potency entry in [1], in test [3] and in [4] was “inactive” throughout. Besides, the molecule was called inactive in test [2] and in [7]. For the same molecule, the activation in [5] was -0.413% and 2.91%; in [6], -0.557% and 0.274%. Further, the max response in [8] was -1.99% and 0.814%.
Take `Cn1c(=O)c2c(ncn2C)n(C)c1=O`: the Potency entry in [1], in [3] and in test [4] was “inactive” throughout. Further, the molecule was classed as inactive in [2] and in test [7]. Besides, the activation in test [5] is -3.61% and -3.49%; in [9], -0.0272% and 0.654%. The max response in test [8] is -7.69% and -2.94%.
Regarding `CCCNCC(O)COc1ccccc1C(=O)CCc1ccccc1` (stereo not drawn), the Potency result in test [1] and in test [3] was “inactive” in each case. Besides, the molecule was classed as inactive in test [2].
With `CCOC(=O)C(C)(C)Oc1ccc(Cl)cc1`, the Potency entry in [1], in test [3] and in test [4] was “inactive” each time. The result in test [2] was inactive. In addition, the activation in test [5] was 3.33%; in test [6], -3.61%; in test [9], 0.305%. The max response in test [8] is 5.39%.
On to `O=C1Cc2cc(CCN3CCN(c4nsc5ccccc45)CC3)c(Cl)cc2N1`, for which the Potency result in test [1] and in test [3] was “inactive” in each case. The result in test [2] was inactive.
Turning to `O=C(Nc1ccc([N+](=O)[O-])cc1Cl)c1cc(Cl)ccc1O`, the Potency entry in test [1] and in test [3] was “inactive” each time. The outcome in test [2] was inactive. Further, the Potency in test [4] is 3.06 µM (active); in test [5], 0.891 µM (active); in test [9], 1.41 µM (active). For the same molecule, the activation in [6] is -2.6%. Besides, in test [8], the max response was -1.62%.
For `NC(=O)NO`, the Potency result in test [1] and in test [3] was “inactive” each time. For the same molecule, the molecule was called inactive in [2].
Regarding `Cn1c(=O)c2[nH]cnc2n(C)c1=O`, the Potency entry in [1], in test [3] and in test [4] was “inactive” throughout. Further, the outcome in test [2] and in test [7] was inactive. Moreover, the figures for the activation in [5], in [6] and in [9] were 0.514%, 0.41% and 3.65%, respectively. Besides, in test [8], the max response was -1.61%.
Consider `Nc1nnc(-c2cccc(Cl)c2Cl)c(N)n1`, for which the Potency result in test [1] and in test [3] was “inactive” in each case. The molecule was called inactive in [2].
Consider `CNCCCC12CCC(c3ccccc31)c1ccccc12`, for which the Potency entry in test [1] and in test [3] was “inactive” each time. Also, the call in test [2] was inactive.
In the case of `O=c1c(-c2ccc(O)cc2)coc2cc(O)cc(O)c12`, the Potency entry in test [1] and in test [3] was “inactive” throughout. Further, the outcome in test [2] and in test [12] was inactive. Also, the Potency in [4] is 9.69 µM (active) and 13.3 µM (active); in test [10], 5.96 µM (active); in test [11], 7.5 µM (active); in test [9] it was 12.6 µM (active). Further, the activation is 12.7% and 14.1% in test [5]; 3.3% and 4.88% in test [6]. Besides, the max response in [8] is -1.44% and -0.484%.
